# Where a name gives a salt, the structure may show the parent alone.
# Columns and labels:
# Settings in all cases: treatment time: 24 h
# A549-ACTB-RAB5A [1] = assay: lowest phenotypically active concentration; higher = less potent
# In short: (§1)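 Cells from fifteen gene-edited reporter lines (A549, HepG2 and WPMY1) were treated for 24 h at 0.3, 1, 3 or 9 µM and imaged live, four wells per condition. Features were normalised per well to solvent control wells. A condition deviated if ≥3 of 4 wells passed the 95th percentile of control Euclidean distances and was reproducible if its median replicate Pearson correlation beat the 95th percentile of non-replicates; phenotypic activity needed both.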
# A549-CANX-COX4 [2] = assay: as above
# In short: as §1
# A549-GM130-SQSTM1 [3] = assay: as above
# In short: as §1
# A549-TP53BP1-CLTA [4] = assay: as above
# In short: as §1
# A549-TUBA1B-RELA [5] = assay: as above
# In short: as §1
# A549-ACTB-RAB5A [6] = assay: phenotypically active (imaging signature differs from DMSO and reproducible) at any of 0.3-9 uM (binary (1 = active, 0 = inactive)); higher = active
# In short: as §1
# A549-CANX-COX4 [7] = assay: as above
# In short: as §1
# A549-GM130-SQSTM1 [8] = assay: as above
# In short: as §1
# A549-TP53BP1-CLTA [9] = assay: as above
# In short: as §1
# A549-TUBA1B-RELA [10] = assay: as above
# In short: as §1
# HepG2-ACTB-RAB5A = assay: as above
# In short: as §1
# HepG2-CANX-COX4 = assay: as above
# In short: as §1
# HepG2-GM130-SQSTM1 = assay: as above
# In short: as §1
# HepG2-TP53BP1-CLTA = assay: as above
# In short: as §1
# HepG2-TUBA1B-RELA = assay: as above
# In short: as §1
# WPMY1-ACTB-RAB5A = assay: as above
# In short: as §1
# WPMY1-CANX-COX4 = assay: as above
# In short: as §1
# WPMY1-GM130-SQSTM1 = assay: as above
# In short: as §1
# WPMY1-TP53BP1-CLTA = assay: as above
# In short: as §1
# WPMY1-TUBA1B-RELA = assay: as above
# In short: as §1
Structure (SMILES),lowest phenotypically active concentration (A549-ACTB-RAB5A [1]),lowest phenotypically active concentration (A549-CANX-COX4 [2]),lowest phenotypically active concentration (A549-GM130-SQSTM1 [3]),lowest phenotypically active concentration (A549-TP53BP1-CLTA [4]),lowest phenotypically active concentration (A549-TUBA1B-RELA [5]),phenotypically active (A549-ACTB-RAB5A [6]),phenotypically active (A549-CANX-COX4 [7]),phenotypically active (A549-GM130-SQSTM1 [8]),phenotypically active (A549-TP53BP1-CLTA [9]),phenotypically active (A549-TUBA1B-RELA [10]),phenotypically active (HepG2-ACTB-RAB5A),phenotypically active (HepG2-CANX-COX4),phenotypically active (HepG2-GM130-SQSTM1),phenotypically active (HepG2-TP53BP1-CLTA),phenotypically active (HepG2-TUBA1B-RELA),phenotypically active (WPMY1-ACTB-RAB5A),phenotypically active (WPMY1-CANX-COX4),phenotypically active (WPMY1-GM130-SQSTM1),phenotypically active (WPMY1-TP53BP1-CLTA),phenotypically active (WPMY1-TUBA1B-RELA)
CC(C)(N)c1cc(C(=O)N[C@@H]2CCc3ccc(OC4=C5CCC(=O)N=C5NC=C4)cc3C2)cc(C(F)(F)F)c1 [ML 786 dihydrochloride],1 µM,1 µM,1 µM,3 µM,1 µM,1 (active),1 (active),1 (active),1 (active),1 (active),1 (active),1 (active),1 (active),1 (active),1 (active),1 (active),1 (active),1 (active),1 (active),1 (active)
CNC1CCC2(C)C(=CCC3C2CCC24CN(C)C(C)C2CCC34)C1 (stereo not given) [Isoconessimine],≤ 0.3 µM,9 µM,≤ 0.3 µM,1 µM,≤ 0.3 µM,1 (active),1 (active),1 (active),1 (active),1 (active),1 (active),1 (active),1 (active),1 (active),1 (active),1 (active),1 (active),1 (active),1 (active),1 (active)
Cc1cc(Nc2ncc3c(n2)N(C)C(=O)N(c2cc(NC(=O)c4cccc(C(F)(F)F)c4)ccc2C)C3)n(C)n1 [Pluripotin],≤ 0.3 µM,≤ 0.3 µM,≤ 0.3 µM,≤ 0.3 µM,≤ 0.3 µM,1 (active),1 (active),1 (active),1 (active),1 (active),1 (active),1 (active),1 (active),1 (active),1 (active),1 (active),1 (active),1 (active),1 (active),1 (active)
O=C(c1cccc(Cl)c1F)N1CCN(Cc2cccc(Nc3nccs3)n2)CC1,≤ 0.3 µM,1 µM,1 µM,1 µM,1 µM,1 (active),1 (active),1 (active),1 (active),1 (active),1 (active),1 (active),1 (active),1 (active),1 (active),1 (active),1 (active),1 (active),1 (active),1 (active)
CCOC(=O)Nc1cc(-c2ccc(C)c(NS(C)(=O)=O)c2)nn2c(C)nnc12 [Bromosporine],≤ 0.3 µM,1 µM,1 µM,1 µM,1 µM,1 (active),1 (active),1 (active),1 (active),1 (active),1 (active),1 (active),1 (active),1 (active),1 (active),1 (active),1 (active),1 (active),1 (active),1 (active)

# Source: the supplement of paper PMC7411054
